PI5P4Ka inh = qHTS for Inhibitors of phosphatidylinositol 5-phosphate 4-kinase (PI5P4K); Phosphatidylinositol 5-phosphate 4-kinase type-2 alpha (Homo sapiens), P48426; PI5P4Kalpha enzyme, ADP-Glo luminescence, 60 min; active compounds read low; max response, %; 330,000 compounds, 1.2% hits; AID 652105, 2013; active = max response of -50% or lower; inconclusive = between -30% and -50%; inactive = -30% or higher; note: value at the top dose of about 77 µM; % is set by controls: 0 for no effect and ±100 for the full control effect
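ADP-Glo luminescence end-point after a 60 min room-temperature kinase reaction. PI5P4Kalpha and substrate in HEPES pH 7.4 buffer with EGTA, 0.1% CHAPS and 5% DMSO; ATP at 5 microM final.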
JMJD2E inh = qHTS Assay for Inhibitors of Human Jumonji Domain Containing 2E (JMJD2E) | JMJD2E catalytic domain, FDH-coupled NADH fluorescence (FDH is formaldehyde dehydrogenase) | 230,000 compounds, 1.6% hits | Lysine-specific demethylase 4E (Homo sapiens), B2RXH2 | AID 2147, 2009 | Potency, µM (highest dose often 57.1 µM), for inactives: at the top dose activity change, negative = inhibition, hits mostly inhibitors; active = well fitted inhibition curve with a large enough effect, not every such curve was filed as active; inconclusive = small, poorly fitted or top-dose-only effect, or another doubt; inactive = no such curve, though single readings can be large or run the other way;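 note: potency is the fitted concentration of half-maximal effect; 0% = wells with enzyme and -100% = buffer wells without enzyme; nearly all actives have a fitted effect of over 50% in size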
Target sequence (B2RXH2 1-337 limits assumed): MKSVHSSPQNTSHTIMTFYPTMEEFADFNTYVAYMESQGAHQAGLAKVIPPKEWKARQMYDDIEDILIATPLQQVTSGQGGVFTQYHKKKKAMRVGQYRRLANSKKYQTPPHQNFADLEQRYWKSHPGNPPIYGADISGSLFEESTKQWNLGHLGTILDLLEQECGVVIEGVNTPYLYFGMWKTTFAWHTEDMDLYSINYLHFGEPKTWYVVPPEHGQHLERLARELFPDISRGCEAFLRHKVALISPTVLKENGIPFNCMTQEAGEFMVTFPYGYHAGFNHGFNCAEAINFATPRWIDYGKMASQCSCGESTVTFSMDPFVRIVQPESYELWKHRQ
L3MBTL1 block = qHTS Assay for the Inhibitors of L3MBTL1. Lethal(3)malignant brain tumor-like protein 1 (Homo sapiens), Q9Y468. AlphaScreen L3MBTL1–H3K9me1 peptide binding. Potency, µM (highest dose often 57.1 µM), for the others: at the highest dose activity, negative = inhibition, most hits filed as inhibitors. 230,000 compounds, 0.66% hits. AID 485360, 2010; note: potency is the fitted concentration of half-maximal effect; % is set by controls: 0 for no effect and ±100 for the full control effect; nearly all actives have a fitted effect of over 60% in size
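L3MBTL1 (50 nM) pre-complexed 30 min with biotinylated H3(1-15)K9me1 peptide (75 nM), then compounds added for 30 min at room temperature; AlphaScreen streptavidin donor/nickel chelate acceptor beads (10 ug/mL final) read after 30 min dark incubation.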
JMJD2A Tudor = qHTS Assay for Inhibitors of JMJD2A-Tudor Domain | Lysine-specific demethylase 4A (Homo sapiens), O75164 | AlphaScreen JMJD2A-Tudor / H3K4me3 peptide binding | Potency, µM (doses to about 114 µM), for the others: top-dose activity change, negative = inhibition, usual class: inhibitors | 390,000 compounds, 4.4% hits; note: potency is the fitted concentration of half-maximal effect; % is set by controls: 0 for no effect and ±100 for the full control effect; nearly all actives have a fitted effect of over 50% in size
HP1b chromo inh = HTS for Inhibitors of HP1-beta Chromodomain Interactions with Methylated Histone Tails. Chromobox protein homolog 1 (Homo sapiens), P83916. AlphaScreen HP1-beta / biotin-H3K9me3 peptide binding. Potency, µM (top dose mostly 114 µM), for the others: at the highest dose activity change, negative = inhibition, hits mostly inhibitors. 390,000 compounds, 0.56% hits. AID 540317, 2011; note: potency is the fitted concentration of half-maximal effect; nearly all actives have a fitted effect of over 70% in size
Target sequence (P83916 whole entry, looked up): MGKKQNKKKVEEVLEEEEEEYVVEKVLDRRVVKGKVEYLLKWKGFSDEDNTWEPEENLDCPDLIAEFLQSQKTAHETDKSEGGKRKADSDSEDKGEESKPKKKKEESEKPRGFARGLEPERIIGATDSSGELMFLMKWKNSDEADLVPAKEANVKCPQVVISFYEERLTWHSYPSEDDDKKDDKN
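AlphaScreen: HP1-beta (50 nM) preformed 30 min with biotin-H3(1-18)K9me3 peptide (50 nM) in PBS pH 7.4, 0.01% Tween-20. Compound added for 30 min at RT, then streptavidin donor/nickel chelate acceptor beads (10 ug/mL) for 30 min.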
BAZ2B inh = qHTS Assay for Inhibitors of BAZ2B; Potency, µM (titrated, usually from 114 µM), inactives show top-dose activity change, negative = inhibition, most hits filed as inhibitors; 360,000 compounds, 4.4% hits; AlphaScreen BAZ2B-H3K14Ac peptide displacement; Bromodomain adjacent to zinc finger domain protein 2B (Homo sapiens), Q9UIF8; note: potency is the fitted concentration of half-maximal effect; % is set by controls: 0 for no effect and ±100 for the full control effect; nearly all actives have a fitted effect of over 60% in size
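BAZ2B (50 nM) with biotin-H3(5-23)K14Ac peptide (50 nM) in PBS pH 7.4, 0.01% Tween-20, preformed 30 min, then compound 30 min at room temperature; top concentration 110uM. AlphaScreen streptavidin donor/nickel chelate acceptor beads (10 ug/mL final), 20 min dark, signal read.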
Starred values were filed as active, the others as inactive; ? = inconclusive; . = not tested or not shown; ! = a repeat was not active; [ ] = another dose, or the depositor's remark. A selection: hits, their analogues and other compounds. The true share with any hit is near 5.7%. Unless noted, calls come from the whole dose curve; as a rule, active = well fitted inhibition curve with a large enough effect; inconclusive = small, poorly fitted or top-dose-only effect; inactive = no such curve, though single readings can be large or run the other way.

SMILES	PI5P4Ka inh	JMJD2E inh	L3MBTL1 block	JMJD2A Tudor	HP1b chromo inh	BAZ2B inh
CCNc1nc(NCC)nc(C(=O)Nc2ccccc2)n1	4	9%	?	79µM*	58%	10µM*
COc1cc2c(C(=O)N3CCN(c4ccc(C)cc4)C(C)C3)cn(CC(C)C)c(=O)c2cc1OC (stereo unspecified)	.	.	.	-33%	9%	-32%
COc1ccc(-c2cc3c(nn2)-c2ccccc2C3=O)cc1	?	1%	?	22µM*	-8%	-14%
Cc1nn(-c2ccccc2)c(N)c1N=Nc1ccc2ccccc2c1	30	0%	-28%	40µM*	?	13µM*
COc1ccc(OC)c(-n2c(-c3cccc(C)c3)n[nH]c2=S)c1	?	-13%	-4%	?	-24%	?
CCOC(=O)C1CCCN(Cc2cc(Br)c(OC)cc2OC)C1 (stereo unspecified)	.	?	-6%[11.4 µM]	2.8µM*	?	50µM*
CCOC(=O)C1(C)/C(=N/Nc2ccccc2OC)C(=O)C(=O)N1c1ccccc1 (stereo unspecified)	-2	25µM*	?	25µM*	40µM*	40µM*
Cc1ccccc1-n1c([C@@H]2C[C@H]2c2ccccc2)n[nH]c1=S	-10	-14%	-4%	45µM*	9%	-16%
CCOC(=O)C1CC2CC(C1)CN(C(=O)C1CCCCC1)C2 (stereo unspecified)	2	-2%	25%	0%	63%	3%
CCCOc1ccc(C(C(=O)OCCN(CC)CC)c2ccccc2)cc1 (stereo unspecified)	-4	-26%	.	-21%[11.4 µM]	-34%	50µM*
O=S(=O)(c1ccc(NC(=S)NN=C2CCCCC2)cc1)N1CCOCC1	?	?	8%	28µM*	12%	-23%
COc1ccc(CNC(=O)CSc2n[nH]c(-c3ccc(OC)cc3)n2)cc1	.	.	.	-12%	23%[57 µM]	8%
COc1cc(CCC(=O)N2CCN(c3ccccc3)CC2)cc(OC)c1OC	3	.	.	-12%	48%	-17%
CCOC(=O)c1c(NC(=O)c2cc(CC)on2)sc(C)c1C	.	.	.	-2%	?	1%
Cc1ccc(C(=O)OC[C@H]2O[C@H](Cl)C[C@@H]2OC(=O)c2ccc(C)cc2)cc1	.	7%	.	.	.	.
COC(=O)C1=C(C)N(C)C(=S)NC1c1c(OC)ccc2ccccc12 (stereo unspecified)	0	-14%	-20%	-9%	32%	?
Cc1[nH]n(-c2ccccc2)c(=O)c1N=O	-3	-10%	7%	-12%	23%	-28%
CC(C)(C)OC(=O)NCc1nnc(C(C(=O)OCc2ccccc2)c2ccccc2)s1 (stereo unspecified)	.	.	.	-18%	.	.
CC(=O)N1c2ccc(S(=O)(=O)Nc3ccc(C)c(C)c3)cc2CC1C (stereo unspecified)	.	.	.	-28%	.	.
COc1ccc(CNC(C)C2COc3ccccc3O2)c(OC)c1 (stereo unspecified)	0	5%	-6%	3.5µM*	?	50µM*
Cc1ccc(-c2nc(CS(=O)CC(=O)N3CCN(c4ccc(F)cc4)CC3)c(C)o2)cc1 (stereo unspecified)	5	.	.	?	47%	28µM*!
Cc1cccc(NC(=O)c2cccc(N3CCCS3(=O)=O)c2)c1	.	.	.	-1%	36%	2%
CCN(c1ccccc1)S(=O)(=O)c1ccc(C(=O)Nc2nnc(CSC)o2)cc1	5	?	43%	-21%	28%	?
CCOc1ccc(C(=O)NCC(c2ccc3c(c2)OCO3)N2CCN(c3ccc(F)cc3)CC2)cc1 (stereo unspecified)	.	.	.	?	-19%[57 µM]	-13%
CC[N+]1=C(C)C(C)(C)c2cc(C)ccc21	-4	-14%	.	-4%[11.4 µM]	-2%	45µM*
SMILES	PI5P4Ka inh	JMJD2E inh	L3MBTL1 block	JMJD2A Tudor	HP1b chromo inh	BAZ2B inh
Cc1ccc(Cn2c(CN3CCN(c4cccc(Cl)c4)CC3)nc3c2c(=O)n(C)c(=O)n3C)cc1	.	.	.	?	6%	.
O=C1C(=O)N(c2cccc(Cl)c2)C(c2ccccc2[N+](=O)[O-])/C1=C(\O)c1ccccc1 (stereo unspecified)	.	0%	0%	?	-8%	79µM*
O=c1c2ccccc2nc(N/N=C/c2c(O)ccc3ccccc23)n1O	-78*	11µM*	?	50µM*	-15%	28µM*
COc1ccc(OC)c(CN2CCCCCC2)c1	-1	.	0%	14µM*	?	79µM*
CCc1cccc(OCCn2ccnc2)c1	-9	8%	-3%	11µM*	?	50µM*
O=C(Cn1c(=O)n(-c2ccccc2)c(=O)c2ccc(C(=O)NCc3ccc4c(c3)OCO4)cc21)Nc1ccc(F)c(Cl)c1	.	.	.	-16%	20%	.
CN[C@H]1CCc2cc(OC)c(OC)c(OC)c2-c2ccc(N[C@@H]3CCCCNC3=O)c(=O)cc21	.	-16%	.	.	.	.
COc1ccc(-n2c(=S)[nH]c3cc(C(=O)NCCCN4CCOCC4)ccc3c2=O)cc1OC	-8	.	.	22µM*	34%	?
COC(=O)C1=C(C)N(CC2CCCO2)C(=O)/C1=C\c1ccc(O)cc1 (stereo unspecified)	-6	-8%	.	35µM*	?	?
COc1ccc(C(=O)N2c3ccc(C)cc3C(C)(c3ccccc3)CC2(C)C)cc1 (stereo unspecified)	.	.	.	-18%	11%	-3%
CCc1c(C)[nH]c2ccc(OC)cc2c1=S	-9	?	-12%	-17%[11.4 µM]	?	?
CCN(C(=O)c1c(C)cc(=O)oc1C)c1ccc2c(c1)OCO2	0	1%	7%	-3%	7%	-1%
Cc1ccc(CN2CCCn3nc(C(=O)NCCc4ccc(Cl)cc4)cc3C2=O)cc1	.	.	.	-13%	3%	-33%
CN=C(Nc1cccc(Cl)c1)SC1CC(=O)N(c2ccc(OC)cc2)C1=O (stereo unspecified)	-8	9%	-1%	-22%[57.1 µM]	-7%	-2%
COC(=O)c1cc(O)cc(OC)c1Oc1cc(C)cc(O)c1C(=O)O	?	?	.	20µM*	?	8.9µM*
CCCCCCC1(C)NC(=S)N(c2ccccc2)N1 (stereo unspecified)	-24	?	.	?	?	.
CC(C)C[C@@H](CN)NC(=O)c1nc[nH]c1C(=O)N[C@@H](C)C(=O)CNC[C@H](C)NC(=O)c1nc[nH]c1C(=O)N[C@@H](Cc1ccccc1)C(=O)O	3	.	.	79µM*	52%	.
